# FBPA coupling cs – inhibits coupling enzyme system, counter-screen for aldolase hits; 0.67% of 290,000 active; activity change, negative = inhibition, % at 58.2 µM, hits read low; coupling enzyme system counterscreen, AmpLite Red fluorescence; in the data active means activity change below about -30%
#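 Compounds tested against the coupling enzymes alone at 57.5 uM final; readout was AmpLite Red fluorescence (525/598 nm) after 20 min at RT.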
# GoLoco inh red – RGS12 GoLoco-Gai1 interaction inhibition; P63096; Gai1:RGS12 GoLoco peptide FP, rhodamine, 10 min; Potency, µM (highest dose often 61.6 µM), inactives show at the highest dose activity, negative = inhibition, most hits filed as inhibitors; 0.44% of 230,000 active; AID 880; active means well fitted inhibition curve with a large enough effect, not every such curve was filed as active; inactive means no such curve, though single readings can be large or run the other way; further: potency means the concentration at half of the fitted maximal effect; nearly all actives have a fitted effect of over 30% in size
# Target sequence (P63096 whole entry, looked up): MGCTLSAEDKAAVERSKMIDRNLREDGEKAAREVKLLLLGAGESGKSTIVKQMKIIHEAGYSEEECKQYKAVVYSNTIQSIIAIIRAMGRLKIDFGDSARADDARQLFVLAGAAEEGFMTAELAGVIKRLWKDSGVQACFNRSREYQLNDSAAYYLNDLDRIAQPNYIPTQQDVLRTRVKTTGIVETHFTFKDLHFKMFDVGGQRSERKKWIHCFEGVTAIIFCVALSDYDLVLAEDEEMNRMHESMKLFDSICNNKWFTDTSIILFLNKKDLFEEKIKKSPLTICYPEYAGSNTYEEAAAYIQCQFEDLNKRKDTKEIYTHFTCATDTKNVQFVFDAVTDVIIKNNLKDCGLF
# JMJD2E inh – inhibitors of human JMJD2E histone demethylase; Potency, µM (highest dose often 57.1 µM), for inactives: at the highest dose activity change, negative = inhibition, usual class: inhibitors; AID 2147; JMJD2E catalytic domain, FDH-coupled NADH fluorescence (FDH is formaldehyde dehydrogenase); 1.6% of 230,000 active;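 further: potency means the concentration at half of the fitted maximal effect; 0% = wells with enzyme and -100% = buffer wells without enzyme; nearly all actives have a fitted effect of over 50% in size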
# Target sequence (B2RXH2 1-337 limits assumed): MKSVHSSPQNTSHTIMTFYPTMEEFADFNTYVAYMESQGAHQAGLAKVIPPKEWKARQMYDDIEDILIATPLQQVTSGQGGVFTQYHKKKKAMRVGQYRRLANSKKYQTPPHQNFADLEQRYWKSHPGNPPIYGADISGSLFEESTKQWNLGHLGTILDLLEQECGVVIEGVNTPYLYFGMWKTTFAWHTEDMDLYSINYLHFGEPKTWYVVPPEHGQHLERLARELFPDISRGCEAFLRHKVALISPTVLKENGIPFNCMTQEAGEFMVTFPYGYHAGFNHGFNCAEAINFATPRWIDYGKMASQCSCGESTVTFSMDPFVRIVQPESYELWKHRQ
# NPSR antagonist – neuropeptide S receptor (human) antagonism, cAMP. AID 1461. CHO-NPSR cells, cAMP TR-FRET, antagonist mode. Q6W5P4. Potency, µM (titrated, usually from 38.3 µM), inactives show at the highest dose activity change, negative = inhibition, hits mostly inhibitors. 1% of 220,000 active; active means well fitted curve in the direction sought with a large enough effect; inconclusive means small, poorly fitted or top-dose-only effect, or another doubt; inactive means no such curve, though single readings can be large; an effect the other way counts as inactive or inconclusive; further: potency means the concentration at half of the fitted maximal effect; nearly all actives have a fitted effect of over 50% in size
# Sfp inh – inhibitors of Bacillus subtilis Sfp phosphopantetheinyl transferase; Biochemical Sfp PPTase activity, qHTS; Potency, µM, for inactives: largest response in the series, negative = inhibition, hits mostly inhibitors; 3.5% of 310,000 active; AID 1490; active means well fitted curve in the direction sought with a large enough effect; inconclusive means small, poorly fitted or top-dose-only effect, or another doubt; inactive means no such curve, though single readings can be large; an effect the other way counts as inactive or inconclusive;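 further: the enzyme is Sfp with the accession as filed and its product quenches rhodamine fluorescence; potency means the concentration at half of the fitted maximal effect; 0% = enzyme reaction without inhibitor and -100% = no enzyme wells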
#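 Compounds were incubated with enzyme (final 15 nM) for 15 min at room temperature before substrate addition started the reaction. Fluorescence at 525 nm excitation, 598 nm emission was recorded immediately and after 30 minutes.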
# ALDH1A1 block – blocks purified human ALDH1A1 activity; P00352; Purified ALDH1A1, NADH fluorescence, propionaldehyde substrate; Potency, µM (highest dose often 75.3 µM), without a hit: at the highest dose activity, negative = inhibition, usual class: inhibitors; 7.3% of 220,000 active;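 further: potency means the concentration at half of the fitted maximal effect; plate controls were no enzyme wells and a reference inhibitor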
# An asterisk follows results filed as active; u = inconclusive; x = not tested or not shown; [ ] = another dose, or the depositor's remark. Only some compounds are listed: those with a hit (about 8.5% of all), similar ones and a draw of the others. Unless noted, the call rests on the fitted dose curve; in most records, active means well fitted inhibition curve with a large enough effect (not every such curve was filed as active); inconclusive means small, poorly fitted or top-dose-only effect, or another doubt; inactive means no such curve, though single readings can be large or run the other way. Unless noted, on the % scale 0 is the no-effect control and ±100 the full control effect.
SMILES,FBPA coupling cs,GoLoco inh red,JMJD2E inh,NPSR antagonist,Sfp inh,ALDH1A1 block
NC(=O)c1ccsc1NC(=O)c1ccc(S(=O)(=O)N2CCCc3ccccc32)cc1,-3.0,24.3%,u,-58.8%,6.2%,-16.4%
CCCn1c(SCC(=O)N2c3ccccc3CCc3ccccc32)nc2c1c(=O)n(C)c(=O)n2C,3.9,4.6%,-4.5%,3.5%[46.1 µM],12.1%,11.2µM*
CN1CCN(C(=S)NC(=O)c2ccc(Cl)cc2)CC1,0.3,-1.2%,9.6%,-3.3%,35.5µM*,17.8µM*
O=S(=O)(c1ccccc1)c1nc(-c2ccco2)oc1NCCCn1ccnc1,1.4,3.2%,-2.9%,-3.5%[46.1 µM],-8.5%,25.1µM*
Clc1ccc(-c2nc3ccncc3[nH]2)cc1,1.3,8.4%,u,12.5%,u,11.2µM*
COc1ccc(OC)c(/C=C2\Oc3cc(OCC(=O)N4CCC(C(=O)O)CC4)ccc3C2=O)c1,3.2,x,x,x,15.8µM*,x
CC(=O)N1CCN(c2ccc(NC(=O)C(c3ccccc3)c3ccccc3)cc2)CC1,1.1,x,x,x,3.7%,x
COc1ccc(OC)c(NC(=O)CSc2nnc(-c3cnccn3)n2C)c1,x,x,x,x,6.9%,x
CCN(c1ccccc1)S(=O)(=O)c1ccc(Cl)c(NC(=O)CN2C(=O)NC3(CCCC3)C2=O)c1,0.5,-0.3%,-4.6%,-14.9%,-5.2%,x
COc1ccc(NC(=O)COC(=O)Cc2ccccc2[N+](=O)[O-])cc1OC,0.1,7.2%,-14.6%,10.2%,-5.2%,14.1µM*
CCN(CC)CCNC(=O)C(Oc1ccccc1)Oc1ccccc1,4.7,x,x,x,-5.4%,x
CCOc1ccc(NS(=O)(=O)c2cc(NC(=O)c3cccc(C)c3)ccc2Cl)cc1,-3.5,x,-4.7%,-23.2%[46.1 µM],32.7%,-1.1%
NC[C@@H]1O[C@H](OC2[C@@H](CO)O[C@@H](OC3[C@H](O)[C@H](N)C[C@H](N)[C@H]3OC3O[C@H](CO)[C@@H](O)[C@H](O)[C@@H]3N)[C@H]2O)C(N)[C@H](O)[C@@H]1O (stereo not given in full),x,6.7%,x,x,11.7%,x
O=C(O)CCCNC(=O)/C=C/c1ccco1,-0.4,-13.4%,u,-0.2%,12.6µM*,22.4µM*
O=C(O)/C=C/C(=O)Nc1ccc(OC(F)(F)Cl)cc1,6.5,13.4%,-11.4%,20.0%,10.8%,25.1µM*
O=c1[nH]c(CSc2ccccn2)nc2c1oc1ccccc12,-3.3,14.3%,7.2%,-18.5%,15.3%,u
Cc1cccc2cc(C(c3nnnn3CC3CCCO3)N3CCc4ccccc4C3)c(=O)[nH]c12 (stereo not given),-43.6*,7.2%,u,-7.5%[46.1 µM],20µM*,12.6µM*
COc1ccc(Cn2c(SCc3ccc(C)cc3)nc3cc(OC)c(OC)cc3c2=N)cc1Cl,-7.1,6.0%,-10.0%,u,3.98µM*,u
C#CCn1cnc2c(cnn2-c2ccc(C)c(C)c2)c1=O,-3.4,-13.1%,u,-10.9%[46.1 µM],-14.6%,14.1µM*
CCC(CC)c1nnc(NC(=O)c2ccc(N3CCCCC3)c([N+](=O)[O-])c2)s1,1.7,5.1%,2.3%,-11.0%,11.4%,0.794µM*
N#Cc1c(NC(=O)c2ccccc2Cl)n(Cc2ccccc2)c2nc3ccccc3nc12,-38.6*,117.7%,u,-8.8%,-28.1%,u
Cc1oc2c(O)c(O)ccc2c(=O)c1-c1ccc(Cl)cc1,0.2,x,x,x,-17.9%,x
Cn1cc(C(=O)CCl)c2ccccc21,-2.3,13.3%,-9.9%,u,0.6%,0.0631µM*
COc1cccc(CN(C)C(=O)c2ccc(S(=O)(=O)N3CCCC3)cc2)c1OC,-3.9,3.5%,-2.8%,-1.2%[46.1 µM],-15.3%,11.2µM*
O=c1ccn(Cc2ccccc2)c(=O)n1Cc1ccccc1,1.0,-2.2%,-0.3%,1.1%[46.1 µM],7.0%,-2.1%
SMILES,FBPA coupling cs,GoLoco inh red,JMJD2E inh,NPSR antagonist,Sfp inh,ALDH1A1 block
COCCNC(=O)/C(C#N)=C/c1ccc(N2CCOCC2)o1,0.4,3.6%,u,-34.7%,-10.9%,31.6µM*
COc1cc(O)c(C(CCN2CCN(c3ccccc3)CC2)c2ccc3c(c2)OCO3)c(OC)c1 (stereo not given),-5.9,-8.7%,u,-43.1%,17.1%,x
CCOC(=O)CSc1nc2cc(C(=O)N3CCCC3)ccc2c(=O)n1Cc1ccccc1,-4.6,2.6%,-7.9%,-22.9%[46.1 µM],-23.1%,25.1µM*
Cc1ccc(NC(=O)CN2CCN(C(=O)c3ccco3)CC2)cc1,-0.1,x,x,x,23.7%,x
C=CC1=C2C=C(C3CC3)N(CC3CC3)C=C2C(=O)C(C)(OC(=O)c2ccco2)C1=O (stereo not given),-30.5*,-10.2%[14.2 µM],-20.0%[11.4 µM],x,-6.8%,2.6%[13.5 µM]
O=S(=O)(c1ccccc1)c1ncc(C(F)(F)F)cc1O,2.4,7.4%,u,6.1%,18.2%,u
CCN(C(=O)C(C)N1C(=O)/C(=C/c2ccco2)SC1=S)C1CCS(=O)(=O)C1 (stereo not given),-22.4,x,x,x,15.8µM*,x
CCCn1c(-c2ccc(F)cc2)nc2c(NCCN(C(C)C)C(C)C)nc(C)nc21,1.1,-3.2%,u,x,16.6%,u
Cc1nnc(SCC(=O)c2ccc(Br)cc2)s1,-1.0,11.5%,11.6%,2.1%,2.4%,0.7%
Cc1ccc(Cl)cc1N1CCN(Cc2nc3ccsc3c(=O)[nH]2)CC1,0.3,12.7%,-2.7%,-21.6%[46.1 µM],3.2%,6.8%
CC(CN1CCCCC1)OC(=O)c1ccco1 (stereo not given),-0.6,x,x,x,23.1%,x
Cc1ccccc1C1=Nn2c(nnc2-c2ccco2)SC1,1.0,-0.5%,-9.0%,4.7%,u,x
Cc1ccc(NN2C(=O)C=C(c3ccccc3)C2=O)cc1,3.5,-8.3%,6.1%,u,11.2µM*,15.8µM*
C=CCOC(=O)C(=O)/C=C/c1ccc2c(c1)Cc1ccccc1-2,-2.9,2.5%,3.2%,26.0%,-25.4%,1.2%
Oc1cccc(/C=N/c2c(-c3ccco3)nc3ccccn23)c1,-25.4,-108.6%,u,10µM*,u,u
COCCN(CCOC)c1nc(C)nc2c1nc(-c1ccccc1)n2CCN1CCCC1,0.2,2.5%,u,x,-1.3%,u
NC(N)=NCCC[C@H](N)C(=O)NCC(=O)N[C@@H](CC(=O)O)C(=O)N[C@@H](CO)C(=O)O,0.7,x,x,x,0.5%,x
Cc1ccc(S(=O)(=O)Cc2ccc(C(=O)N3CCN(Cc4ccccc4)CC3)o2)cc1,0.8,2.2%,-8.7%,-5.9%[46.1 µM],-15.2%,8.91µM*
CCOc1ccc(-c2cc(C(=O)N/N=C(\C)c3cccnc3)c3ccccc3n2)c(OCC)c1,1.2,x,x,x,-5.7%,x
O=C(Nc1ccc(OCC(F)(F)C(F)F)c(C(F)(F)F)c1)c1ccccc1O,0.2,6.9%,u,7.94µM*,30.1%,2.3%
COc1ccccc1-n1c(C)c(C(C)=O)c2cc(O)ccc21,-11.3,x,x,x,3.7%,x
O=C(Nc1nc2ccc3ccccc3c2s1)c1ccc(N2CCCCC2)c([N+](=O)[O-])c1,-0.4,1.4%,5.5%,-0.6%,1.3%,4.7%

# High-throughput results as filed in PubChem BioAssay.
